Inhibition data for 33 molecules are collected here from PubChem BioAssay.

Test [1] deals with transactivating tegument protein VP16 (Human herpesvirus 1). Kind of test: compounds suppressing VP16-driven luciferase signal – cell-based, luminescence, single concentration, counter-screen for SRC2 inhibitor project (AID 652007; in the data active = inhibition above about 36%). As to conditions: cell-based VP16 transactivation luciferase reporter, at 8.9 µM, hits give high values. A general note: Counterscreens check selectivity or assay interference.

Test [2] has as its target Nuclear receptor coactivator 2 (Homo sapiens) (UniProt Q15596). Kind of test: inhibition of GAL4-SRC2 driven luciferase expression – cell-based, luminescence, HEK293, triplicate, confirmation (AID 652008).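 Note: 0% = DMSO-treated cells and 100% = Gossypol at 36 µM.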 Particulars: HEK293 GAL4-SRC2 luciferase reporter, at 8.9 µM, hits give high values.

Values without a mark were called inactive. Activity calls are given as the source filed them.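 Rule for the calls, unless noted: active = mean inhibition above 46.5%, the solvent-only control mean plus 3 SD; inactive = the rest.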

Sequence of Nuclear receptor coactivator 2 (Homo sapiens) (Q15596 whole entry, looked up, the tested form may be a part): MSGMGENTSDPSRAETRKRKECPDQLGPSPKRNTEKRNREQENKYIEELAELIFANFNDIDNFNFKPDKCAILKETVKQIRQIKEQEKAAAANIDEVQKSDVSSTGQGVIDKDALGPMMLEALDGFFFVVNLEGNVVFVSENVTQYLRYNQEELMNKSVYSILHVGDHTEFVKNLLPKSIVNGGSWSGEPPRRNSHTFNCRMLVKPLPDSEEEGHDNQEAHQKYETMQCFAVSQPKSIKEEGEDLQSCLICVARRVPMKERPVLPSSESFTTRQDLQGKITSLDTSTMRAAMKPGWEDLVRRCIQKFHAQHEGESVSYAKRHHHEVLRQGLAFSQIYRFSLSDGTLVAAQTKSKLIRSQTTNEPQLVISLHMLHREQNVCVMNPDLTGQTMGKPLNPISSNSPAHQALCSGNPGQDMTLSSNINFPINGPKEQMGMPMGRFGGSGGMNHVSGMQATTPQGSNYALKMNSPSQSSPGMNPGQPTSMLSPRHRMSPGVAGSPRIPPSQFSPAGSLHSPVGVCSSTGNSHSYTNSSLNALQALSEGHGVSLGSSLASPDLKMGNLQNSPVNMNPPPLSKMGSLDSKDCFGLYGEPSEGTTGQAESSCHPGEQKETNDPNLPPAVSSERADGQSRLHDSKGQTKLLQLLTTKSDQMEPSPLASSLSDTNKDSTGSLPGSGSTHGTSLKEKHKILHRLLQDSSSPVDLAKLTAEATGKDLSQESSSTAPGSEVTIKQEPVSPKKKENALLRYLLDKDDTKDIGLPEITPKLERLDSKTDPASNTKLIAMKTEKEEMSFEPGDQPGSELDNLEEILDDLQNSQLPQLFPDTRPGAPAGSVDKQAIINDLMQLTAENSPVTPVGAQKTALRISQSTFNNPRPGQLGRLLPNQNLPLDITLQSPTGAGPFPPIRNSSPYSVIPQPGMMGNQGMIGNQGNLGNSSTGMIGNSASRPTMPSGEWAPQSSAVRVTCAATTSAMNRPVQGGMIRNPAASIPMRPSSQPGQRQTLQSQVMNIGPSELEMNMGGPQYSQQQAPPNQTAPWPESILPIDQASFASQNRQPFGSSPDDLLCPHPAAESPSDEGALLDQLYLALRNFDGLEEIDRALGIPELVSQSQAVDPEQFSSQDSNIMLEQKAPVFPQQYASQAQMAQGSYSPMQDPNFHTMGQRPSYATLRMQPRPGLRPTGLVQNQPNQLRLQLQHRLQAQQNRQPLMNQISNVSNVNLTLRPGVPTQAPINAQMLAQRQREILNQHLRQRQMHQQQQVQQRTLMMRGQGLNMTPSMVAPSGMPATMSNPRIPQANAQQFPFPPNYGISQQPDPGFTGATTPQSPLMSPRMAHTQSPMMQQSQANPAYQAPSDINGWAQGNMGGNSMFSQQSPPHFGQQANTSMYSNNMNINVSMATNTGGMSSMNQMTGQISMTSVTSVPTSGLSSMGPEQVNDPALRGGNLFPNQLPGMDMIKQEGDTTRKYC

In the case of `CC(C)(C)c1ccc(-c2noc(CCC(=O)NCc3ccco3)n2)cc1`, the values for the inhibition in test [1] and in test [2] were 40.9% (active) and 59.5% (active), respectively.
Consider `CCOc1ccccc1OCCCCOc1ccccc1F`, for which the inhibition in test [1] was -9.29%; in test [2], -12.6%.
With `O=S(=O)(c1ccc2c(c1)OCCO2)N1CCN(c2ncnc3sccc23)CC1`, the inhibition in test [1] is 6.15%; in test [2], 36.6%.
On to `O=C(Nc1ccccc1)C1=C(c2ccccc2)S(=O)(=O)CCS1(=O)=O`, for which the results for the inhibition in test [1] and in test [2] were 84.9% (active) and 90.1% (active), respectively.
With `O=C(Cn1ncc2c([nH]c3ccccc32)c1=O)NCCc1ccccc1`, the inhibition in test [1] is 21.4%; in test [2], 12.2%.
For the molecule `CCNC(=O)C1(C)CCCN(Cc2csc(-c3ccccc3)n2)C1` (stereo unspecified), the inhibition in test [1] is -30.6%; in test [2], -4.83%.
For `Cc1ccc(CC2C(=O)N(c3cc(C)ccc3C)C(=O)C2C)cc1` (stereo unspecified), in that order: 0.03% and 9.44%.
Take `CC(=O)c1ccc(OCCCC(=O)N2CCN(S(=O)(=O)c3ccc(C)cc3C)CC2)cc1`: the inhibition in test [1] was 7.87%; in test [2], 0.39%.
For `Cc1ccc(C2CC(c3cccs3)=NN2C(=O)CSC2=NCCS2)cc1` (stereo unspecified), the inhibition is 17.9% in test [1] and 16.1% in test [2].
For `CCC(C)Nc1nc(C)nc2c1oc1ccccc12` (stereo unspecified), the inhibition in test [1] was 2.3%; in test [2], 3.55%.
For `COc1cc(/C=C/C(=O)Nc2ccc(OC)c(S(=O)(=O)N3CCOCC3)c2)ccc1OC(F)F`, the inhibition was 11% in test [1] and 63.1% (active) in test [2].
Regarding `CCCCN1CC(COCc2ccccc2)Oc2cccc(NCc3cc(OC)c(OC)c(OC)c3)c2S1(=O)=O` (stereo unspecified), the inhibition in test [1] was -12.2%; in test [2], 13.4%.
Consider `O=C(NC1CC1)c1ccc2c(c1)N(Cc1ccc(Cl)cc1)CCS2`, for which the inhibition in test [1] was 4.34%; in test [2], 18.6%.
For `Oc1ccc(N=Nc2ccc3c(c2)OCCO3)c(O)c1`, in that order: -71.4% and 35.1%.
`O=C(O)c1cccc(CSc2nnc(COc3ccccc3)o2)c1`: the inhibition in test [1] was 15.7%; in test [2], 34.5%.
For `c1ccc(-n2nnnc2Oc2ccc(-n3ccnc3)cc2)cc1`, in that order: -16.2% and 1.01%.
For `CS(=O)(=O)N(Cc1ccccc1Cl)c1ccc(C(=O)NCc2cccnc2)cc1`, the inhibition in test [1] was -10.9%; in test [2], 35.5%.
For `CCC(=O)N1N=C(c2cccs2)CC1c1ccc(C)cc1` (stereo unspecified), the inhibition in test [1] was -15.8%; in test [2] it was -13.8%.
For `COc1cccc(NC(=O)Nc2nnc(N3C(C)CCCC3C)s2)c1` (stereo unspecified), the inhibition in test [1] was -51.2%; in test [2], -7.93%.
As for `CCc1ccc(-c2nc(CS(=O)CC(=O)NCc3ccccc3)c(C)o2)cc1` (stereo unspecified), the inhibition is -8.7% in test [1] and 51.9% (active) in test [2].
For `COc1cccc(CNc2nc(NCC3CC3)nc3ccsc23)c1OC` the same measures were -3.78% and 18.8%.
For `CC(C)(C)c1ccc(OCC(O)CSc2ncn[nH]2)cc1` (stereo unspecified), the inhibition in test [1] is 0.7%; in test [2] it was 14.2%.
Regarding `C[C@@H]1CN([C@H](C)CO)C(=O)c2cc(NC(=O)Nc3ccc(C(F)(F)F)cc3)ccc2O[C@H]1CN(C)S(=O)(=O)c1ccccc1`, the inhibition in test [1] was 18.9%; in test [2], 32.9%.
Turning to `CCc1ccc(CCNC(=O)OCCCN2CCC3(CCC(c4ccccc4)CC3)C2=O)cc1` (stereo unspecified), the inhibition was 5.9% in test [1] and 33.8% in test [2].
For the molecule `N/C(=N\OC(=O)c1ccc(Cl)cc1Cl)c1ccccn1`, the inhibition in test [1] is -75.5%; in test [2] it was -25.1%.
In the case of `CN(C)c1ccc(C2Nc3ccccc3C(=O)N2CCCN2CCOCC2)cc1` (stereo unspecified), the inhibition in test [1] was -12.2%; in test [2], 2.92%.
With `Cc1cccc(N(Cc2ccccc2)C(=O)CCl)c1`, the values for the inhibition in test [1] and in test [2] were 15% and 33.4%, respectively.
As for `CC(Oc1ccc(Cl)cc1Cl)C(=O)NCCCn1ccnc1` (stereo unspecified), the inhibition is -8.12% in test [1] and -15.5% in test [2].
Take `CC1(C(=O)NS(=O)(=O)Cc2ccccc2C(F)(F)F)CCN1C(=O)c1ccco1` (stereo unspecified): the inhibition in test [1] is 0.06%; in test [2] it was -19.7%.
For `Cc1ccc(CN2C(=O)/C(=C\c3ccc(C(=O)NCc4cccnc4)cc3)Oc3ccccc32)cc1`, in that order: -0.83% and 50.2% (active).
For `O=C(CCc1ccncc1)N1CCCC(Nc2ccc(F)c(F)c2)C1` (stereo unspecified) the same measures were -3.61% and -7.87%.
Turning to `CCN(CC(=O)Nc1cc(Cl)ccc1C)C(=O)C1CCN(c2ncnc3sc(C)c(C)c23)CC1`, the results for the inhibition in test [1] and in test [2] were 8.26% and 20.7%, respectively.
`CC1CCc2nc(NC(=O)c3ccco3)sc2C1` (stereo unspecified): the inhibition in test [1] was -23.2%; in test [2], 11.1%.

Usually inhibition stands for the drop in the measured response relative to a control, in per cent.
